Our source for the z-score and composite z-score values is PubChem BioAssay.

Where “and” joins values, the source holds several entries; their conditions need not be identical. Equal entries are not always repeated. Some structures have more than one record in an assay (separate samples or runs), and their calls can disagree. Calls of active or inactive are those of the source.

Test [1] can be described thus: E. coli DRC41 culture turbidity changes, primary screen, E. coli filamentation inducer project, strain DRC41, OD650, 48 h (AID 1152).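 Further: E. coli MC1000 strain DRC41 lacking acrAB efflux pump and sulA.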 As to conditions: E. coli DRC41 (acrAB sulA), higher = more signal, called active from +8 up or from −8 down.
A short description of test [2]: small-molecule binders of probe aLefty1, primary screen, biochemical, small-molecule microarray, 635/667 nm fluorescence (AID 1153).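 Further: score merges spot fluorescence with signal-to-noise ratio from the scanned slide images.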 Particulars: higher = more signal.
A short description of test [3]: PSAC antagonists in infected red cells, primary screen, cell-based, P. falciparum Indochina, OD700, 1 h (AID 1154). As to conditions: P. falciparum Indochina infected RBC osmotic lysis, higher = more signal, called active from +8 up or from −8 down.
The nature of test [4]: PSAC antagonists in infected red cells, primary screen, cell-based, P. falciparum Indochina, OD700, 2 h (AID 1155).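 Further: lysis reports solute entry through the parasite surface anion channel PSAC; channel blockers reduce lysis of infected cells.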 Particulars: P. falciparum Indochina infected erythrocytes, osmotic lysis OD700; higher = more signal, called active from +8 up or from −8 down.
Test [5] can be described thus: osmotic lysis modulators in infected erythrocytes, primary screen, PSAC antagonist project, cell-based, P. falciparum Indochina, OD700, 3 h (AID 1156). Particulars: higher = more signal, called active from +8 up or from −8 down.
A short description of test [6]: PSAC antagonists in infected red cells, primary screen, cell-based, P. falciparum Indochina, OD700, 18 h (AID 1157). As to conditions: P. falciparum Indochina infected erythrocytes, osmotic lysis OD700, 18 h; higher = more signal, called active from +8 up or from −8 down.
Test [7] can be described thus: modulators of S6 phosphorylation in cells, primary screen, cell-based, A549, cytoblot, luminescence, serum-stimulated (AID 1158).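 Further: serum-stimulated A549 lung adenocarcinoma cells; signal is phosphorylated S6 detected by cytoblot immunostaining with HRP secondary.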 As to conditions: A549 phospho-S6 cytoblot, 5 h, higher = more signal.
In test [8] the target is NADPH oxidase 2 (Homo sapiens) (UniProt P04839). Description: NOX2-dependent H2O2 signal modulators, primary screen, NOX inhibitor project, cell-based, HEK293-NOX2, PMA-stimulated, Amplex Red fluorescence (AID 1159). Further: test concentration not given here. Particulars: 45 min, higher = more signal, called active from +8 up or from −8 down.
For test [9], the target named is NADPH oxidase 4 (Homo sapiens) (UniProt Q9NPH5). Briefly: NOX4-dependent H2O2 signal modulators, primary screen, NOX inhibitor project, cell-based, HEK293-NOX4, tetracycline-induced, Amplex Red fluorescence (AID 1160). As to conditions: 45 min, higher = more signal, called active from +8 up or from −8 down.
Test [10] has as its target NADPH oxidase 5 (Homo sapiens) (UniProt Q96PH1). Description: NOX5-dependent H2O2 signal modulators, primary screen, NOX inhibitor project, cell-based, HEK293-NOX5, Amplex Red fluorescence (AID 1161). As to conditions: HEK293-NOX5, ionomycin, 45 min, higher = more signal.

Sequence of NADPH oxidase 4 (Homo sapiens) (Q9NPH5 whole entry, looked up): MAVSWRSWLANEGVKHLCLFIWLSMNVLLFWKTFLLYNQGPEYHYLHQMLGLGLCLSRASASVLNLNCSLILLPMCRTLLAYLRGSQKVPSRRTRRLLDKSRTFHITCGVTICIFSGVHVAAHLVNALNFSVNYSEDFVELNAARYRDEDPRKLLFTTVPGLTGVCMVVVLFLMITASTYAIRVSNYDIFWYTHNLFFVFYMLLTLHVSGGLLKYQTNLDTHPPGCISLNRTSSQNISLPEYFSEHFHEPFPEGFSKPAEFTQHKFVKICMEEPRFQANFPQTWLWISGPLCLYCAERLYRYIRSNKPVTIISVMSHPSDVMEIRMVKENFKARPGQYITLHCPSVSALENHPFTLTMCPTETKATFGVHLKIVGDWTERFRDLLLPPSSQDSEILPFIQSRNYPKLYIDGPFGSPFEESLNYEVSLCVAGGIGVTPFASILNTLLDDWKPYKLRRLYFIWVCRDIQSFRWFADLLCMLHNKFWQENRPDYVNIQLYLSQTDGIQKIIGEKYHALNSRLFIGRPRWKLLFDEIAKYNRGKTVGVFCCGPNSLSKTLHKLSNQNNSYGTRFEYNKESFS
Sequence of NADPH oxidase 5 (Homo sapiens) (Q96PH1 whole entry, looked up): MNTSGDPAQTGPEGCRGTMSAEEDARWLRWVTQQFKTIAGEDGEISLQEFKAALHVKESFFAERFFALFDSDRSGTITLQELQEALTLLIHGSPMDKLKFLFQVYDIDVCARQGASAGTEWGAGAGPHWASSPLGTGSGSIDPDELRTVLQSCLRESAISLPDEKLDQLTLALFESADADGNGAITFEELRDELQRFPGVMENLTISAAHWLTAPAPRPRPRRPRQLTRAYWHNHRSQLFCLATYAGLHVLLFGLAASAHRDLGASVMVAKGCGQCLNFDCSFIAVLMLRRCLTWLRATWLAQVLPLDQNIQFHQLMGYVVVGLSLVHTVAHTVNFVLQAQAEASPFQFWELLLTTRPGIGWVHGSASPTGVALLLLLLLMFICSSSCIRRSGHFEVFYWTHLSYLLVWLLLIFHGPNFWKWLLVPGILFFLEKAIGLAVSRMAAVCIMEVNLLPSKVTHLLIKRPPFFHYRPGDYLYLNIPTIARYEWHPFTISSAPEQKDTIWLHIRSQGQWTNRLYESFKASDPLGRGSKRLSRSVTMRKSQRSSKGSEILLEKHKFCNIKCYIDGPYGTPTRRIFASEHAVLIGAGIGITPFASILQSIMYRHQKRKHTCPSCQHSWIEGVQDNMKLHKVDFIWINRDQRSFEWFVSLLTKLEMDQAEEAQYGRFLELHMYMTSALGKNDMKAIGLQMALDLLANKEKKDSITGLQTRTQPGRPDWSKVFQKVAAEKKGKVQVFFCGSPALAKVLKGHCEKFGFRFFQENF
Sequence of NADPH oxidase 2 (Homo sapiens) (P04839 whole entry, looked up): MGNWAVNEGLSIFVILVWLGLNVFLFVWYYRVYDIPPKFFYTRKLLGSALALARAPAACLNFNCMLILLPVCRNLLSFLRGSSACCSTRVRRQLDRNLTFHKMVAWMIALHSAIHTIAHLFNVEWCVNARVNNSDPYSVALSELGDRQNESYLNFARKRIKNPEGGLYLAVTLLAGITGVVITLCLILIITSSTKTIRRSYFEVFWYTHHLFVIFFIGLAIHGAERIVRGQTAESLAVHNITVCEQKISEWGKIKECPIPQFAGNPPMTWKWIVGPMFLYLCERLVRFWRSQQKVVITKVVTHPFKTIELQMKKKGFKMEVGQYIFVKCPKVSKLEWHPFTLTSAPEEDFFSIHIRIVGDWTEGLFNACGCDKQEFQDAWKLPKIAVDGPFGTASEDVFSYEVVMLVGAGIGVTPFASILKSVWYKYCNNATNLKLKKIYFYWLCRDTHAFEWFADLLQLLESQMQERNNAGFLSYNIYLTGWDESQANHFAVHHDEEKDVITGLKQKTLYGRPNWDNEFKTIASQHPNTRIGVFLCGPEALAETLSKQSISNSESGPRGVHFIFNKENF

As for `COC(=O)C1=C(C)N(Cc2ccccc2)[C@]23O[C@](C(=O)OC)(C(=O)N2[C@@H]1c1ccccc1)[C@@H](c1ccccc1)[C@@H]3C(=O)c1ccccc1`, the z-score was -1.1 (inactive) and 0.116 (inactive) in test [1]; 1.17 (inactive) and 0.647 (inactive) in [3]; -0.645 (inactive) and 0.238 (inactive) in test [4]; 0.372 (inactive) and 0.467 (inactive) in [5]; -1.38 (inactive) and 0.0752 (inactive) in test [6]; 1.39 and 0.0227 in test [7]. For the same compound, the z-score in test [8] was 2.38 (inactive) and 0.648 (inactive); in [9] it was 0.856 (inactive) and 0.876 (inactive); in test [10], 2.66 and 1.46. Further, the composite z-score in test [2] was -0.145 and -0.193.
Turning to `C=CCN(CCCCC)C(=O)C1N(C(C)(C)CO)C(=O)C2C(C(=O)O)C3C=CC21O3` (stereo not given), the z-score is -0.548 (inactive) and -0.511 (inactive) in test [1]; -0.632 (inactive) and -0.588 (inactive) in [3]; -0.042 (inactive) and -0.318 (inactive) in test [4]; -0.694 (inactive) and -1.04 (inactive) in test [5]; -0.281 (inactive) and -0.646 (inactive) in test [6]; 0.0495 and 2.08 in test [7]. Besides, the z-score in test [8] was 1.02 (inactive) and 0.298 (inactive); in [9] it was -0.188 (inactive) and -0.0857 (inactive); in [10], 0.101 and 0.407. In addition, the composite z-score in [2] was -0.717 and -0.18.
For `CCOC(=O)c1ccc(NC(=O)O[C@H]2[C@H](OC(=O)Nc3ccccc3)[C@H](OC(=O)Nc3ccccc3)[C@@H](OC)O[C@@H]2CO)cc1`, the z-score in [1] was 0.473 (inactive) and -0.33 (inactive); in [3], 14.6 (active) and 24.1 (active); in test [4], 2.63 (inactive) and 11.5 (active); in [5], 0.433 (inactive) and -0.123 (inactive); in test [6], 1.23 (inactive) and 1.89 (inactive); in [7], -0.636 and 0.647. Moreover, the z-score in test [8] was -0.218 (inactive) and 1.15 (inactive); in test [9], -0.122 (inactive) and -0.312 (inactive); in test [10], -0.195 and -0.355. In addition, in [2], the composite z-score was 0.416 and 0.344.
